# Source: PubChem
# mHTT-CaM PPI inh: disrupts binding of mutant huntingtin to calmodulin. inhibition, % at 15 µM. 190,000 compounds, 3.6% hits. AID 1671202. AlphaScreen His-mHTT/GST-CaM binding, luminescence
# Pf apPOL inh: Pf-apPOL DNA polymerase inhibition | Recombinant Pf-apPOL, molecular beacon fluorescence, 1.5 h | inhibition, % at 10 µM | 210,000 compounds, 0.25% hits
# A number is an active result; i = inactive; nt = no result given. Many of the other results were omitted from the sample, so hits are more common in it than they were. Rule as the data show it: active = inhibition above about 50%; inactive = the rest.
SMILES,mHTT-CaM PPI inh,Pf apPOL inh
CCSc1nnc(NC(=O)CSc2nnc(-c3ccco3)c(-c3ccco3)n2)s1,81.0,i
CC(Oc1ccc(Cl)cc1Cl)C(=O)NC1=NN(c2ccccc2)C(=O)C1 (configuration not stated),68,i
CCOc1cc(C(Nc2cc(C)ccn2)c2ccc3cccnc3c2O)ccc1O (configuration not stated),100,i
O=[N+]([O-])c1ccc(NN=Cc2ccccc2)c([N+](=O)[O-])c1,nt,i
CCN(C)c1nc(-c2ccccc2Cl)c2c(N)n(-c3ccccc3)nc2n1,i,i
Nc1c2c(nn1CC(=O)NCCc1ccccc1)CSC2,i,i
C=CCSc1nnc2c(n1)OC(c1cc3c(cc1[N+](=O)[O-])OCO3)Nc1ccccc1-2 (configuration not stated),93,i
O=C1CCC(=O)N1c1ccc(S(=O)(=O)NCCCN2CCN(Cc3ccccc3)CC2)cc1,nt,i
CC(=O)Nc1c2c(nn1-c1cccc(Cl)c1)CSC2,i,i
Cc1ccc(CC(=O)NC2CCN(c3ccc(C)c(C)c3)C2=O)cc1 (configuration not stated),i,i
CCC(NS(=O)(=O)c1cc(Cl)ccc1OC)C12CC3CC(CC(C3)C1)C2 (configuration not stated),i,i
CCN(CCCNC(=O)C1CCCN(S(=O)(=O)N2CCCC2)C1)c1cccc(C)c1 (configuration not stated),i,i
Cc1ccccc1-c1nc2ccccc2o1,i,i
Cc1ccc2[nH]cc(CCN3CC(C(=O)N4CCCC4)CC3=O)c2c1 (configuration not stated),i,i
COC(=O)CNC(=O)N1CCC2(CC1)Nc1cc(F)ccc1-n1cccc12,i,i
Cc1cc([N+](=O)[O-])nn1CC(=O)Nc1sc2c(c1C#N)CCCCC2,i,i
O=C(c1cccs1)N1CCN(c2ccc3nnc(-c4ccco4)n3n2)CC1,56,i
O=[N+]([O-])c1ccc2nc(-c3ccccc3)[nH]c2c1,i,i
COc1ccc(Nc2nc(-c3cccc(NC(C)=O)c3)cs2)cc1,i,i
C=C1OC(=O)OC1(C)CCC1=C(C)CCCC1(C)C (configuration not stated),i,i
COc1ccc(C2CC(c3cccc(F)c3)=NN2C(=O)CN2CCC(C)CC2)cc1 (configuration not stated),i,i
CCN(CC)Cc1c(O)ccc2c(=O)c(Oc3cccc(C)c3)c(C(F)(F)F)oc12,i,i
CC(C)c1nc(NCCCO)c(C#N)c2c1CCCC2,i,i
COc1c(C(=O)N2CCN(c3ccccc3)CC2)sc2ccc(F)cc12,60.1,i
CN(C)S(=O)(=O)N(C)c1ccccc1,i,i
SMILES,mHTT-CaM PPI inh,Pf apPOL inh
O=C(Nc1cccc(F)c1)C12CC3CC(CC(C3)C1)C2,i,i
O=C(Nc1ccc(N2CCCCC2=O)cc1)c1ccc([N+](=O)[O-])cc1,i,i
O=C1C[C@H]2C=CCc3cccc(c32)CN1Cc1ccc(Br)cc1,i,i
CN(C(=O)c1ccc(S(=O)(=O)c2cccc(Cl)c2)c([N+](=O)[O-])c1)C1CCCCC1,i,i
Cc1ccc(-n2nc3c(c2NC(=O)c2ccc(F)cc2)CSC3)c(C)c1,i,57
COc1ccc(C)cc1NCc1ccc([N+](=O)[O-])cc1,86,i
COc1ccc(C)cc1NC(=O)N1CCC(N2CCN(Cc3ccccc3)C2=O)CC1,i,i
CCN1c2cc(C)ccc2-n2cccc2C12CCN(C(=O)Nc1ccccc1F)CC2,i,i
O=c1[nH]c2cc(Cl)c(Cl)cc2nc1CN1CCN(c2ccccc2)CC1,52,i
COCCC1CCN(C(=O)c2ccccc2OC)CC1,i,i
Cc1ccc2ncc3c(=O)n(CC(=O)Nc4cccc(F)c4)[nH]c3c2c1,81,i
CCn1cc(C(=O)N(CCCN2CCOCC2)Cc2ccco2)c(=O)c2ccc(C)nc21,i,i
OC(COCC1CC2CCC1C2)CN1CCN(C(c2ccccc2)c2ccccc2)CC1 (configuration not stated),62.3,i
COc1cc(/C=C2/N=C(c3ccc(F)cc3)OC2=O)cc(OC)c1OC,i,i
O=C1C=CC(=O)C(C2=C3C(=O)N(CCc4c[nH]c5ccccc45)CC(=O)N3CCC2)=C1,63,i
O=[N+]([O-])c1ccc(C2Nc3cc(Cl)cc(Cl)c3C3C=CCC32)cc1 (configuration not stated),60.0,i
COc1cc(OC)c(OC)cc1C=C1C(=O)OC2(CCCCC2)OC1=O,i,i
O=[N+]([O-])c1cc(F)c(N2CCOCC2)cc1N1CCCCC1,i,i
CCOc1ccccc1NC(=O)c1c(NCc2ccccn2)sc2c1CCCCC2,73.0,i
CCCSc1nc2c(cnn2-c2ccc(C)c(C)c2)c(=O)[nH]1,i,i
CCN(CC)CCOC(=O)c1ccc(NC(=O)c2noc3c2CCCCC3)cc1,i,i
CCc1ccccc1NC(=O)C1c2cc(OC)c(OC)cc2C(=O)N2CCc3ccccc3C12 (configuration not stated),63,i
Cc1cccc(CNC(=O)c2nn(C)c3c2CN(C(=O)c2ccc(F)cc2)CC3)c1,51,i
COc1ccc(OC)c(C2Oc3c(OC)cccc3C3CC(c4cccs4)=NN32)c1 (configuration not stated),i,i
Cc1nc(-c2cn(C)c3ncccc23)sc1C(=O)N1CCOCC1,i,i
SMILES,mHTT-CaM PPI inh,Pf apPOL inh
CC(=O)c1ccc(C(=O)Nc2cccc(-c3nc4ccccc4[nH]3)c2)cc1,i,i
COc1cc(NS(=O)(=O)c2ccc3[nH]c(=O)oc3c2)cc(OC)c1,i,i
CCC(C)NC(=O)c1c[nH]n2c(=O)c(Cc3ccccc3Cl)c(C)nc12 (configuration not stated),59,i
O=C(Nc1ccc(-c2nc3ccccc3o2)c(O)c1)c1cccc([N+](=O)[O-])c1,i,i
CN(C)c1ccc(/C=C/CN2CCN(Cc3ccccc3)CC2)cc1,56,i
O=C(Nc1c2c(nn1-c1ccc(Cl)cc1)CSC2)c1cccs1,50.0,i
COc1ccc(CN2CCN(c3ccccc3OC)CC2)cc1OC,i,i
CCCN1C(=O)Cc2cc(C(=O)N3CCN(c4ccc(F)cc4)CC3)ccc21,51.1,i
Cc1nnc(NC(=O)CSc2nnc(-c3ccco3)c(-c3ccco3)n2)s1,67.0,i
Cc1ccc(C)c(N=Cc2cccc([N+](=O)[O-])c2)c1,i,i
O=C(OCc1cn([C@H]2C[C@H](c3ccc(Cl)cc3)N(Cc3cccs3)C[C@@H]2O)nn1)c1ccccc1,i,i
O=C(NC12CC3CC(CC(C3)C1)C2)c1cccnc1Cl,i,i
CCCCCc1cc(=O)oc2c(C(CCN3CCCC3)c3ccc4c(c3)OCO4)c(OC)cc(OC)c12 (configuration not stated),100.2,i
